# Measurements published in PubChem BioAssay (EPA / NIEHS).
# “And” between values parts separate entries of the source, which are not always exact repeats. Equal values may be shown once. The source made the active and inactive calls. Rule for the calls: active = hit-call score of the fitted dose curve at least 0.9, where 1 is the maximum; inactive = score below 0.9.
# Assay: BSK_3C_TissueFactor: BioMAP Diversity Plus: 3C Assay for Tissue Factor Biomarker Activity (AID 2282997)
# Conditions: BioMAP 3C HUVEC, tissue factor biomarker readout; actives raise or lower the signal
# Method: BSK_3C is a cell-based, multiplexed-readout assay that uses umbilical vein endothelium, a human vascular primary cell, with measurements taken at 24 hours after chemical dosing in a 96-well plate.BSK_3C_TissueFactor is an assay component measured in the BSK_3C assay. It measures Tissue Factor antibody related to regulation of gene expression using ELISA technology.Data from the assay component BSK_3C_TissueFactor was analyzed into 1 assay endpoint. This assay endpoint, BSK_3C_TissueFactor, was analyzed with bidirectional fitting relative to DMSO as the negative control and baseline of activity. Using a type of binding reporter, gain or loss-of-signal activity can be used to understand changes in the signaling as they relate to the gene F3. Furthermore, this assay endpoint can be referred to as a primary readout, because this assay has produced multiple assay endpoints where this one serves a signaling function. To generalize the intended target to other relatable targets, this assay endpoint is annotated to the cytokine intended target family, where the subfamily is coagulation factor.
# The levels of cell surface (or secreted, indicated by the prefix "s") biomarker endpoints were measured by ELISA. Overt cytotoxicity to cells in confluent adherent cultures (all systems other than the BT system) was assessed by measuring total protein levels using sulforhodamine B (SRB) staining in parallel cultures at the time of biomarker measurements, indicated as SRB endpoints. For proliferation assays for adherent cell types, individual cell types are cultured at sub-confluence and relative cell numbers quantified by SRB staining at time points optimized for each system (48 h: 3C and CASM3C systems; 72 h: BT and HDF3CGF systems; 96 h: SAg system). SRB was performed by staining cells with 0.1% SRB after fixation with 10% TCA and reading wells at 560 nm.Viability and proliferation of PBMC (T cells) was quantified by Alamar Blue reduction for the SAg and BT systems. For PBMC viability (referred to as PBMC Cytotoxicity within the assay endpoint names), cells were plated (75,000/well in a 96-well plate) and then chemical samples added for 1 h before addition of activators, SEB and TSST-1 (20 ng/mL final concentration each). Cells were incubated for 90 h. Then, Alamar Blue (20 uL/well) (Invitrogen, Cat DAL1100) was added for 6 h, and the plates were read with a fluorescence microplate reader at 546/580 nm (excitation/emission). For PBMC proliferation, cells were plated and activated as above but incubated for only 16 h prior to addition of Alamar Blue. Plates were read after 6 h.
SMILES,outcome,AC50
C=C(C)C(=O)OCCC(F)(F)C(F)(F)C(F)(F)C(F)(F)C(F)(F)C(F)(F)C(F)(F)C(F)(F)F,inactive,
O=S(=O)(O)C(F)(F)C(F)(F)OC(F)(F)C(F)(F)F,inactive,
C=C(F)C(=O)OC(C(F)(F)F)C(F)(F)F,inactive,
CCCCCCCCCC(=O)OCC,,28.7 µM (active)
CCCO[Si](OCCC)(OCCC)OCCC,inactive,
C[C@]12CC[C@@H]3c4ccc(O)cc4CC[C@H]3[C@@H]1CC[C@@H]2O,,20 µM (active)
CC/C(=C(\c1ccccc1)c1ccc(OCCN(C)C)cc1)c1ccccc1,,11.2 µM (active) and 11.1 µM (active)
C=C(C)C(N)=O,inactive,
c1ccc(OCCOc2ccccc2)cc1,,1.24 µM (active) and 1.4 µM (active)
O=C(c1ccc(OCCN2CCCCC2)cc1)c1c(-c2ccc(O)cc2)sc2cc(O)ccc12,,34.6 µM (active)
CC=CC(=O)C1=C(C)C=CCC1(C)C,inactive,
CC(C)(CO)CO,inactive,
O=C(O)C(F)(F)C(F)(F)C(F)(F)C(F)(F)C(F)(F)C(F)(F)C(F)(F)C(F)F,inactive,
CCn1cc(C(=O)O)c(=O)c2ccc(C)nc21,inactive,
CC(C)(C)c1cccc(O)c1,inactive,
OCC(F)(OC(F)(F)C(F)(OC(F)(F)C(F)(F)C(F)(F)F)C(F)(F)F)C(F)(F)F (stereo not given),inactive,
CCCCOCCOCCO,inactive,
Nc1ccc(N)c([N+](=O)[O-])c1,inactive,
CCOC(=O)CCCCCCCCC(=O)OCC,inactive,
C=C1CC/C=C(\C)CC[C@@H]2[C@@H]1CC2(C)C,,16.8 µM (active)

SMILES,outcome,AC50
c1ccc2c(c1)-c1ccc3ccc4cccc5cc-2c1c3c45,,0.0352 µM (active)
CCCCCCCC1CCCC1=O (stereo not given),,33 µM (active)
NC(=O)c1c(Cl)cccc1Cl,,0.0671 µM (active)
CCCCN(CCO)CCO,inactive,
O=C(O)C(F)(F)OC(F)(F)C(F)(F)OC(F)(F)C(F)(F)C(F)(F)C(F)(F)F,inactive,
OCCN1CCOCC1,inactive,
CCOC(=O)C=Cc1ccccc1,inactive,
CC(=O)OC(C)(C)C1CC=C(C)CC1 (stereo not given),,29.8 µM (active)
C=CC(=O)OCC(CO)(COC(=O)C=C)COC(=O)C=C,,0.137 µM (active)
C#C[C@]1(O)CC[C@H]2[C@@H]3CCc4cc(O)ccc4[C@H]3CC[C@@]21C,,5.38 µM (active)
c1ccc(Sc2ccccc2)cc1,,33 µM (active)
CC1=CC(C)C(C=O)C(C)C1 (stereo not given) (tested in a mixture with another compound),inactive,
CCC(=O)OCC=Cc1ccccc1,inactive,
CC(C)Cc1ccc(C(C)C(=O)O)cc1 (stereo not given),inactive,
CC(C)CCCC(C)(C)O,inactive,
CC(=O)c1ccc(C)cc1,inactive,
CC1(C)[C@H](C=C(Cl)Cl)[C@H]1C(=O)OCc1cccc(Oc2ccccc2)c1,inactive,
CC(=O)CCC=C(C)CCC=C(C)C,inactive,
CC(=O)OCC=C(C)CCC=C(C)CCC=C(C)C,inactive,
CCCCCCCCCCCCS,,30.7 µM (active)
